Assay results reported in the antibiotic and cytotoxicity screens of Wong et al. (2023).
In all, about 39,000 compounds went through this assay and about 3,300 (8.5%) were called active. Only a selection was taken, and actives are over-represented in it overall.

System: HepG2
Assay: cytotoxicity call (relative viability < 0.9)
Settings: 10 µM

Row | SMILES | cytotoxicity call
1 | COc1ccc(CN(C)C[C@@H]2OCCCC[C@@H](C)Oc3ccc(NS(=O)(=O)c4ccc(OC)cc4)cc3C(=O)N([C@@H](C)CO)C[C@H]2C)cc1 | inactive
2 | C[C@H]1CN([C@@H](C)CO)C(=O)c2cccc(NC(=O)Nc3ccc4c(c3)OCO4)c2O[C@@H]1CN(C)Cc1ccc(Cl)c(Cl)c1 | inactive
3 | CC(C)(C)NC(=O)C1CN(Cc2cccnc2)CCN1CC(O)CC(Cc1ccccc1)C(=O)NC1c2ccccc2CC1O (centres undefined) | active
4 | CN(C)CCCNC(=O)C[C@@H]1CC[C@@H]2[C@H](COC[C@@H](O)CN2S(=O)(=O)c2ccc(Cl)cc2)O1 | inactive
5 | C[C@H]1CN([C@@H](C)CO)C(=O)CCCn2cc(nn2)CO[C@H]1CN(C)S(=O)(=O)c1ccccc1C#N | inactive
6 | COCCN1C[C@H]2CN(Cc3nccn3C)C[C@H]2C1=O | inactive
7 | C[C@]12CC3CC(N)(C1)C[C@@](C)(C3)C2 | inactive
8 | Cc1noc(C)c1S(=O)(=O)N(C)C[C@@H]1OCCCC[C@@H](C)Oc2ccc(NC(=O)Nc3ccccc3)cc2C(=O)N([C@H](C)CO)C[C@@H]1C | inactive
9 | O=C(C1CC1)N1CCCN(C(=O)C2CC2)CC1 | inactive
10 | C[C@H](CO)N1C[C@H](C)[C@H](CN(C)CC2CC2)Oc2ccc(NS(=O)(=O)c3ccccc3)cc2CC1=O | inactive
11 | O=C(NCC(F)(F)F)[C@@H]1c2ccccc2C(=O)N(Cc2cc(C(F)(F)F)cc(C(F)(F)F)c2)[C@H]1c1ccc(CO)cc1 | inactive
12 | O=C(Nc1ccc2c(c1)[C@@H]1C[C@H](CC(=O)N3CCc4ccccc4C3)O[C@H](CO)[C@@H]1O2)C1CCOCC1 | inactive
13 | O=C(C[C@@H]1C[C@@H]2c3cc(NS(=O)(=O)c4ccc(F)cc4)ccc3O[C@@H]2[C@@H](CO)O1)NCCN1CCCCC1 | inactive
14 | C[C@H](CO)N1C[C@H](C)[C@H](CN(C)S(=O)(=O)c2ccc(F)cc2)Oc2cc(C#Cc3ccncc3)ccc2S1(=O)=O | active
15 | C[C@@H]1CN([C@H](C)CO)C(=O)c2cc(NC(=O)Nc3ccc(F)cc3)ccc2O[C@@H](C)CCCCO[C@@H]1CN(C)Cc1ccc(C(=O)O)cc1 | inactive
16 | C[C@H]1CN([C@@H](C)CO)C(=O)Cc2cc(NS(=O)(=O)c3ccccc3)ccc2O[C@H]1CN(C)S(=O)(=O)c1ccc(F)cc1 | inactive
17 | COCC(=O)Nc1ccc2c(c1)C(=O)N(C)C[C@H](OC)[C@@H](C)CN(Cc1ccccc1OC)[C@@H](C)CO2 | inactive
18 | O=C(/C=N/O)NCc1ccccn1 | active
19 | C[C@H]1CN([C@@H](C)CO)C(=O)c2cc(NC(=O)CCCCCC(=O)Nc3ccccc3N)ccc2O[C@@H]1CN(C)Cc1ccccc1 | active
20 | CCCCOc1ccc(OCCCN2CCOCC2)cc1.Cl | inactive
21 | c1ccc(-c2nn(-c3ccccc3)c3c2cnc2ccccc23)cc1 | active
22 | CCCN(C)C[C@@H]1OCCCC[C@H](C)Oc2ccc(NC(=O)Nc3ccc(C(F)(F)F)cc3)cc2C(=O)N([C@@H](C)CO)C[C@@H]1C | inactive
23 | CO[C@H]1O[C@H](CO)[C@@H](OC(=O)Nc2ccccc2)[C@@H]2OC(=O)[C@H](Cc3cccc(Br)c3)C/C=C/C[C@@H](Cc3cccc(Br)c3)C(=O)O[C@@H]12 | inactive
24 | C[C@@H]1CCCCO[C@H](CN(C)Cc2ccc(C(F)(F)F)cc2)[C@@H](C)CN([C@H](C)CO)C(=O)c2cc(NS(=O)(=O)c3cccs3)ccc2O1 | inactive
25 | C[C@@H]1CN([C@H](C)CO)C(=O)Cc2cc(NC(=O)NC3CCCCC3)ccc2O[C@H]1CN(C)S(C)(=O)=O | inactive

Row | SMILES | cytotoxicity call
26 | O=C(C[C@@H]1CC=CCC[C@H](Cc2ccc(F)cc2)C(=O)OC[C@H](Cc2c[nH]c3ccccc23)NC1=O)N[C@@H](CO)Cc1ccccc1 | inactive
27 | CC(C)CC#Cc1ccc2c(c1)O[C@@H](CN(C)C(=O)Cc1ccncc1)[C@H](C)CN([C@H](C)CO)S2(=O)=O | inactive
28 | CCc1nc2ccc(C(=O)Nc3cc(-c4ccccc4)ccc3OC)cn2c1N(CCN(C)C)CC1CC1 | active
29 | C[C@H]1CCCCO[C@H](CN(C)Cc2ccc3c(c2)OCO3)[C@@H](C)CN([C@@H](C)CO)C(=O)c2cc(NC(=O)Nc3ccc4c(c3)OCO4)ccc2O1 | inactive
30 | C[C@@H]1CN([C@@H](C)CO)C(=O)c2cccc(NC(=O)Nc3ccc(F)cc3)c2O[C@@H]1CN(C)C(=O)Nc1cccc2ccccc12 | inactive
31 | N[C@@H](CCO)c1cccc(Cl)c1 | inactive
32 | C[C@H](CO)N1C[C@H](C)[C@@H](CN(C)C(=O)Nc2ccc(C(F)(F)F)cc2)Oc2ccc(NC(=O)Cc3ccccc3)cc2C1=O | inactive
33 | O=C(C[C@H]1CC[C@@H]2[C@H](COC[C@H](O)CN2C(=O)c2ccc3c(c2)OCO3)O1)NCCN1CCCCC1 | inactive
34 | COc1ccc(NC(=O)N(C)C[C@@H]2Oc3ncc(Br)cc3C(=O)N([C@H](C)CO)C[C@@H]2C)cc1 | inactive
35 | NC(=O)[C@@]1(CCS(=O)(=O)c2ccccc2)N=C(c2ccc(OCCCO)cc2)O[C@H]1c1ccccc1 | inactive
36 | O=C(N[C@@H](c1ccccc1)c1ccc2ccccc2n1)C1CCN(Cc2cccc(C(F)(F)F)c2)CC1 | inactive
37 | COc1ccc([Si](C)(C)[C@@H]2[C@@H](CCO)O[C@]3(C(=O)N(Cc4ccccc4)c4ccc(N5C(=O)c6ccccc6Oc6ccccc65)cc43)[C@H]2C)cc1 | inactive
38 | CCOc1ccc(NC(=O)CC(C)O)cc1 (centres undefined) | inactive
39 | CC(=O)N1CCO[C@H]2CCN(C(=O)c3ccn(C)n3)C[C@H]21 | inactive
40 | C[C@H](CO)N1C[C@H](C)[C@H](CN(C)S(=O)(=O)c2ccc(F)cc2)Oc2ncc(Br)cc2C1=O | inactive
41 | C[C@@H]1CCCCO[C@H](CN(C)C(=O)Nc2ccc(F)cc2)[C@H](C)CN([C@@H](C)CO)C(=O)c2cc(NS(=O)(=O)c3ccc(F)cc3)ccc2O1 | inactive
42 | COc1ccc(S(=O)(=O)Nc2ccc3c(c2)C(=O)N([C@@H](C)CO)C[C@@H](C)[C@H](CN(C)Cc2ccc(Cl)c(Cl)c2)O3)cc1 | active
43 | C[C@@H]1CN([C@H](C)CO)C(=O)c2cccc(NC(=O)CCCCCC(=O)Nc3ccccc3N)c2O[C@@H]1CN(C)Cc1ccc(-c2ccccc2)cc1 | active
44 | CO[C@@H]1[C@H](O[P@@](=O)(S)OC[C@H]2O[C@@H](n3cnc4c(N)ncnc43)C[C@@H]2O)[C@@H](CO)O[C@H]1n1ccc(=O)[nH]c1=O | active
45 | C[C@H]1CCCCO[C@@H](CN(C)S(=O)(=O)c2ccc(Cl)cc2)[C@@H](C)CN([C@@H](C)CO)C(=O)c2cc(NC(=O)NC3CCCCC3)ccc2O1 | active
46 | Cc1ccc(S(=O)(=O)N2C[C@@H](O)COC[C@@H]3O[C@@H](CC(=O)NCc4ccc5c(c4)OCO5)CC[C@H]32)cc1 | inactive
47 | Cc1cc(C)n(-c2ccc(=O)n(CC(=O)N3CCN(S(=O)(=O)c4ccc(F)cc4)CC3)n2)n1 | inactive
48 | C[C@@H]1CN([C@@H](C)CO)C(=O)c2cccc(NC(=O)c3ccncc3)c2O[C@H]1CN(C)Cc1ccc2c(c1)OCO2 | inactive
49 | COc1ccc(S(=O)(=O)N(C)C[C@@H]2Oc3c(NC(=O)c4ccncc4)cccc3C(=O)N([C@H](C)CO)C[C@H]2C)cc1 | inactive
50 | C[C@H](CO)N1C[C@H](C)[C@@H](CN(C)S(C)(=O)=O)Oc2cc(C#Cc3ccc(F)cc3)ccc2S1(=O)=O | inactive

Row | SMILES | cytotoxicity call
51 | CC(C)N1C[C@H](C)[C@@H](CN(C)Cc2ccc(Oc3ccccc3)cc2)Oc2c(C(=O)Nc3ccncc3)cccc2C1=O | inactive
52 | CC(C)c1c(O)ccc2c1CCC1C(C)(C)C(=O)CCC21C (centres undefined) | inactive
53 | C[C@@H]1COC(=O)[C@@H](Cc2ccc(F)cc2)CCC=CC[C@@H](CC(=O)N[C@H](CO)Cc2ccccc2)C(=O)N1 | inactive
54 | Cc1cccc(Oc2ccc(NC(=O)C3CCC(C)CC3)cc2)c1 (centres undefined) | inactive
55 | C[C@H](CO)N1C[C@H](C)[C@H](CN(C)C(=O)CCC(F)(F)F)OCc2ccccc2-c2c(n(C)c3ccccc23)C1=O | inactive
56 | C[C@H](CO)N1C[C@H](C)[C@@H](CN(C)Cc2ccc(-c3ccccc3)cc2)Oc2ccc(NC(=O)Nc3cccc4ccccc34)cc2CC1=O | inactive
57 | COc1ccc(CNC(=O)C[C@@H]2CC[C@H]3[C@@H](COC[C@H](O)CN3S(=O)(=O)c3ccc(OC)cc3)O2)cc1 | inactive
58 | Cc1noc(C)c1S(=O)(=O)Nc1cccc2c1O[C@@H](CN(C)Cc1ccncc1)[C@@H](C)CN([C@@H](C)CO)C2=O | inactive
59 | COc1ccc([Si](C)(C)[C@@H]2[C@@H](CCO)O[C@]3(C(=O)N(Cc4cccc(N5C(=O)COc6ccccc65)c4)c4ccccc43)[C@H]2C)cc1 | active
60 | Cc1c2oc3c(C)ccc(C(=O)N[C@@H]4C(=O)N[C@@H](C(C)C)C(=O)N5CCC[C@H]5C(=O)N(C)CC(=O)N(C)[C@@H](C(C)C)C(=O)O[C@@H]4C)c3nc-2c(C(=O)N[C@@H]2C(=O)N[C@@H](C(C)C)C(=O)N3CCC[C@H]3C(=O)N(C)CC(=O)N(C)[C@@H](C(C)C)C(=O)O[C@@H]2C)c(N)c1=O | active
61 | Cc1ccc(S(=O)(=O)N2C[C@H](O)COC[C@@H]3O[C@H](CC(=O)NCCCN(C)C)CC[C@H]32)cc1 | inactive
62 | O=C(OCc1cccc(O)c1O[C@@H]1O[C@H](CO)[C@@H](O)[C@H](O)[C@H]1O)[C@]1(O)C(=O)[C@@H]2C=C[C@H]1c1c2ccc(O)c1O | inactive
63 | C[C@@H]1CCCCO[C@H](CN(C)Cc2ccncc2)[C@@H](C)CN([C@H](C)CO)C(=O)c2cc(NC(=O)Nc3ccc(C(F)(F)F)cc3)ccc2O1 | inactive
64 | COc1cc2nc(N3CCN(C(=O)C4COc5ccccc5O4)CC3)nc(N)c2cc1OC.CS(=O)(=O)O (centres undefined) | inactive
65 | Cc1ccc(S(=O)(=O)N(C)C[C@@H]2Oc3cc(C#Cc4ccccc4)ccc3S(=O)(=O)N([C@@H](C)CO)C[C@@H]2C)cc1 | inactive
66 | CC(C)NC(=O)Nc1ccc2c(c1)C(=O)N([C@H](C)CO)C[C@@H](C)[C@H](CN(C)S(=O)(=O)c1ccccc1)O2 | inactive
67 | COc1ccc(CCNC(=O)c2cc3c(=O)n4cccc(C)c4nc3n(CCCN3CCOCC3)c2=N)cc1 | active
68 | C[C@@H]1CCCCO[C@H](CN(C)CC2CC2)[C@@H](C)CN([C@H](C)CO)C(=O)c2cc(NC(=O)Nc3cccc4ccccc34)ccc2O1 | inactive
69 | C[C@H]1CN([C@@H](C)CO)S(=O)(=O)c2ccc(C#Cc3ccncc3)cc2O[C@H]1CN(C)S(=O)(=O)c1ccccc1 | active
70 | C[C@@H]1CN([C@H](C)CO)C(=O)c2cc(NC(=O)C3CCCCC3)ccc2O[C@@H](C)CCCCO[C@@H]1CN(C)Cc1ccc(C(F)(F)F)cc1 | inactive
71 | Cc1cc(C)n(-c2nc(=O)cc(C)[nH]2)n1 | inactive
72 | COc1cccc(C(=O)Nc2ccc3c(c2)C(=O)N(C)[C@@H]2CC[C@@H](CC(=O)NCC4CC4)O[C@@H]2CO3)c1 | inactive
73 | C[C@@H]1CCCCO[C@H](CN(C)S(=O)(=O)c2ccc(Cl)cc2)[C@H](C)CN([C@@H](C)CO)C(=O)c2cc(NC(=O)C3CCCCC3)ccc2O1 | inactive
74 | C[C@@H]1CN([C@H](C)CO)C(=O)c2cc(NC(=O)CCCCCC(=O)Nc3ccccc3N)ccc2O[C@@H]1CN(C)Cc1ccccc1 | inactive
